# Experimental data from PubChem BioAssay AID1159580 (chemical genetic matrix, 2015).
# The campaign covered roughly 5,500 compounds. About 2,000 (36%) were called active. About 18% were inconclusive and are not listed. The list shows a part of the results. Unmarked numbers belong to inactive results. No stated cut-off is given here; in the data, active means normalized growth mostly below about 0.91 (no sharp cut-off); inconclusive means no clear call, values can overlap the other calls; inactive means mostly above about 0.92.
# Assay: chemical genetic growth profiling, strain panel (AID 1159580);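 further: tested at 20 µM; growth read once vehicle control cultures reached saturation at 30 °C; 1 = growth at the plate median or of vehicle wells; lower values mean less growth of the strain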
# Conditions: S. cerevisiae deletion strains, growth OD
# [1] = locus YAR019C, strain CDC15, hits give low values
# [2] = locus YBL105C, strain PKC1, hits give low values
# [3] = locus YBR135W, strain CKS1, hits give low values
# [4] = locus YBR136W, strain MEC1, hits give low values
# [5] = locus YBR160W, strain CDC28, hits give low values
# [6] = locus YDL017W, strain CDC7, hits give low values
# [7] = locus YDL028C, strain MPS1, hits give low values
# [8] = locus YDL101C, strain DUN1, hits give low values
# [9] = locus YDL108W, strain KIN28, hits give low values
# [10] = locus YDL132W, strain cdc53, hits give low values
# [11] = locus YDL214C, strain PRR2, hits give low values
# [12] = locus YDR052C, strain DBF4, hits give low values
# [13] = locus YDR054C, strain cdc34, hits give low values
# [14] = locus YDR226W, strain ADK1, hits give low values
# [15] = locus YDR477W, strain SNF1, hits give low values
# [16] = locus YER123W, strain YCK3, hits give low values
# [17] = locus YER133W, strain GLC7, hits give low values
# [18] = locus YFL009W, strain cdc4, hits give low values
# [19] = locus YFL029C, strain CAK1, hits give low values
# [20] = locus YFR003C, strain YPI1, hits give low values
# [21] = locus YFR019W, strain FAB1, hits give low values
# [22] = locus YFR028C, strain CDC14, hits give low values
# [23] = locus YGR040W, strain KSS1, hits give low values
# [24] = locus YGR052W, strain FMP48, hits give low values
# [25] = locus YGR092W, strain DBF2, hits give low values
# [26] = locus YHR030C, strain SLT2, hits give low values
# [27] = locus YHR079C, strain IRE1, hits give low values
# [28] = locus YHR082C, strain KSP1, hits give low values
# [29] = locus YHR205W, strain SCH9, hits give low values
# [30] = locus YIL147C, strain SLN1, hits give low values
# [31] = locus YJL095W, strain BCK1, hits give low values
# [32] = locus YJL128C, strain PBS2, hits give low values
# [33] = locus YJL157C, strain FAR1, hits give low values
# [34] = locus YJR016C, strain ILV3, hits give low values
# [35] = locus YJR066W, strain TOR1 (second series), hits give low values
# [36] = locus YJR066W, strain TOR1, hits give low values
# [37] = locus YKL048C, strain ELM1, hits give low values
# [38] = locus YKL067W, strain YNK1, hits give low values
# [39] = locus YKL101W, strain HSL1, hits give low values
# [40] = locus YKL193C, strain SDS22, hits give low values
# [41] = locus YKL203C, strain TOR2, hits give low values
# [42] = locus YLR113W, strain HOG1, hits give low values
# [43] = locus YLR133W, strain CKI1, hits give low values
# [44] = locus YLR403W, strain SFP1, hits give low values
# [45] = locus YML070W, strain DAK1, hits give low values
# [46] = locus YMR001C, strain CDC5, hits give low values
# [47] = locus YMR205C, strain PFK2 (second series), hits give low values
# [48] = locus YMR277W, strain FCP1, hits give low values
# [49] = locus YNL006W, strain LST8, hits give low values
# [50] = locus YNL020C, strain ARK1, hits give low values
# [51] = locus YNL161W, strain CBK1, hits give low values
# [52] = locus YNL183C, strain NPR1, hits give low values
# [53] = locus YNL207W, strain RIO2, hits give low values
# [54] = locus YNL222W, strain SSU72, hits give low values
# [55] = locus YNL307C, strain MCK1 (second series), hits give low values
# [56] = locus YOL078W, strain AVO1, hits give low values
# [57] = locus YOL136C, strain PFK27, hits give low values
# [58] = locus YOR061W, strain CKA2, hits give low values
# [59] = locus YOR119C, strain RIO1, hits give low values
# [60] = locus YOR231W, strain MKK1, hits give low values
# [61] = locus YOR329C, strain SCD5, hits give low values
# [62] = locus YPL031C, strain PHO85, hits give low values
# [63] = locus YPL153C, strain RAD53, hits give low values
# [64] = locus YPL204W, strain HRR25, hits give low values
# [65] = locus YPL209C, strain IPL1, hits give low values
# [66] = locus YPL256C, strain CLN2, hits give low values
# [67] = locus YPR025C, strain CCL1, hits give low values
# [68] = locus YPR106W, strain ISR1, hits give low values
# [69] = locus YPR111W, strain DBF20, hits give low values
# [70] = strain NNK1, hits give low values
# [71] = strain TSCII, hits give low values
smiles,measurement,setting,value
Cc1c(C)c(C)c(CSC(N)=Nc2ccc(F)cc2)c(C)c1C,normalized growth,[1],0.996
same,normalized growth,[2],0.997
same,normalized growth,[3],0.994
same,normalized growth,[4],0.997
same,normalized growth,[5],0.997
same,normalized growth,[6],0.999
same,normalized growth,[7],0.995
same,normalized growth,[8],1.01
same,normalized growth,[9],0.992
same,normalized growth,[10],1
same,normalized growth,[11],0.944
same,normalized growth,[12],1
same,normalized growth,[13],0.998
same,normalized growth,[14],0.995
same,normalized growth,[15],0.931
same,normalized growth,[16],0.894
same,normalized growth,[17],0.937
same,normalized growth,[18],1.01
same,normalized growth,[19],0.993
same,normalized growth,[20],1
same,normalized growth,[21],0.946
same,normalized growth,[22],1.01
same,normalized growth,[23],0.932
same,normalized growth,[24],0.959
same,normalized growth,[25],0.975
same,normalized growth,[26],0.946
same,normalized growth,[27],0.953
same,normalized growth,[28],1.02
same,normalized growth,[29],0.967
same,normalized growth,[30],0.992
same,normalized growth,[31],0.925
same,normalized growth,[32],0.942
same,normalized growth,[33],0.936
same,normalized growth,[34],0.998
same,normalized growth,[35],0.93
same,normalized growth,[36],1.05
same,normalized growth,[37],0.966
same,normalized growth,[38],0.955
same,normalized growth,[39],0.943
same,normalized growth,[40],0.999
same,normalized growth,[41],0.999
same,normalized growth,[42],0.823 (active)
same,normalized growth,[43],0.969
same,normalized growth,[44],0.953
same,normalized growth,[45],0.921
same,normalized growth,[46],0.993
same,normalized growth,[47],0.953
same,normalized growth,[48],1
same,normalized growth,[49],1
same,normalized growth,[50],0.969
same,normalized growth,[51],1
same,normalized growth,[52],1.03
same,normalized growth,[53],0.998
same,normalized growth,[54],1.01
same,normalized growth,[55],0.969
same,normalized growth,[56],0.998
same,normalized growth,[57],0.945
same,normalized growth,[58],0.972
same,normalized growth,[59],1
same,normalized growth,[60],0.97
same,normalized growth,[61],0.996
same,normalized growth,[62],0.929
same,normalized growth,[63],0.942
same,normalized growth,[64],0.95
same,normalized growth,[65],0.999
same,normalized growth,[66],0.902
same,normalized growth,[67],1
same,normalized growth,[68],0.99
same,normalized growth,[69],0.99
same,normalized growth,[70],0.995
same,normalized growth,[71],0.998
CCSC(N)=Nc1ccc(C(F)(F)F)cc1,normalized growth,"locus YAL040C, strain CLN3, hits give low values",0.942
same,normalized growth,"locus YCL061C, strain MRC1 (second series), hits give low values",0.997
same,normalized growth,"locus YDR363W, strain ESC2, hits give low values",0.98
same,normalized growth,"locus YER002W, strain NOP16, hits give low values",1.03
same,normalized growth,"locus YGR229C, strain SMI1, hits give low values",0.931
same,normalized growth,"locus YJR075W, strain HOC1, hits give low values",1.01
same,normalized growth,"locus YMR263W, strain SAP30, hits give low values",1
same,normalized growth,"locus YMR307W, strain GAS1, hits give low values",1
same,normalized growth,"locus YNL128W, strain TEP1, hits give low values",1.01
same,normalized growth,"locus YNL153C, strain GIM3, hits give low values",1
same,normalized growth,"locus YNL175C, strain NOP13, hits give low values",1.01
same,normalized growth,"locus YNL197C, strain WHI3, hits give low values",1.03
same,normalized growth,"locus YNL224C, strain SQS1, hits give low values",0.997
same,normalized growth,"locus YOR083W, strain WHI5 (second series), hits give low values",0.989
same,normalized growth,"locus YPL055C, strain LGE1, hits give low values",0.986
NC(=Nc1ccc(F)cc1)SCc1c(Cl)cccc1Cl,normalized growth,[1],0.992
same,normalized growth,[2],0.99
same,normalized growth,[3],0.985
same,normalized growth,[4],0.984
same,normalized growth,[5],0.986
same,normalized growth,[6],0.99
same,normalized growth,[7],0.983
same,normalized growth,[8],0.996
same,normalized growth,[9],0.985
same,normalized growth,[10],0.986
same,normalized growth,[11],0.954
same,normalized growth,[12],0.992
same,normalized growth,[13],0.991
same,normalized growth,[14],0.985
same,normalized growth,[15],0.96
same,normalized growth,[16],0.923
same,normalized growth,[17],0.954
same,normalized growth,[18],0.987
same,normalized growth,[19],0.994
same,normalized growth,[20],0.99
same,normalized growth,[21],0.96
same,normalized growth,[22],0.989
same,normalized growth,[23],0.947
same,normalized growth,[24],0.981
same,normalized growth,[25],0.978
same,normalized growth,[26],0.985
same,normalized growth,[27],0.962
same,normalized growth,[28],1.05
same,normalized growth,[29],0.962
same,normalized growth,[30],0.99
same,normalized growth,[31],0.954
same,normalized growth,[32],0.938
same,normalized growth,[33],0.961
same,normalized growth,[34],0.991
same,normalized growth,[35],0.99
same,normalized growth,[36],1.09
same,normalized growth,[37],0.967
same,normalized growth,[38],0.962
same,normalized growth,[39],0.945
same,normalized growth,[40],0.989
same,normalized growth,[41],1.03
same,normalized growth,[42],0.882
same,normalized growth,[43],0.975
same,normalized growth,[44],0.975
same,normalized growth,[45],0.944
same,normalized growth,[46],0.991
same,normalized growth,[47],0.961
same,normalized growth,[48],0.989
same,normalized growth,[49],0.982
same,normalized growth,[50],0.971
same,normalized growth,[51],0.988
same,normalized growth,[52],1.06
same,normalized growth,[53],0.994
same,normalized growth,[54],0.988
same,normalized growth,[55],0.987
same,normalized growth,[56],0.986
same,normalized growth,[57],0.958
same,normalized growth,[58],0.975
same,normalized growth,[59],1.02
same,normalized growth,[60],0.985
same,normalized growth,[61],0.99
same,normalized growth,[62],0.952
same,normalized growth,[63],0.964
same,normalized growth,[64],0.989
same,normalized growth,[65],0.994
same,normalized growth,[66],0.962
same,normalized growth,[67],0.98
same,normalized growth,[68],0.981
same,normalized growth,[69],0.982
same,normalized growth,[70],0.992
same,normalized growth,[71],1
